Our source for the inhibition values is PubChem BioAssay AID652010 (The Scripps Research Institute Molecular Screening Center, 2013).

Molecules are shown by their SMILES. Hit rate of the full screen: of about 370,000 compounds, about 4,100 (1.1%) were called active.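 Rule for the calls: active = inhibition above the mean over all tested compounds plus 3 SD (cut at about 3.6% in these data); inactive = the rest.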 Shown is part of a subset that was picked to be rich in actives.

The assay is described as follows: DAX1 (NR0B1) inhibitors on StAR promoter, primary screen, cell-based, luminescence, SF-1 (NR5A1), full-length DAX-1 (AID 652010).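 Note: 0% = DAX-1 cells with DMSO and 100% = cells lacking DAX-1 with DMSO; higher inhibition means more luminescence from relief of DAX-1 repression.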 The conditions noted are these: HEK293T StAR-luciferase reporter, SF-1/DAX-1 repression relief; at 6.8 µM; hits give high values.
As to `CCOCCCNC(=O)c1cc2c(=O)n3ccccc3nc2s1`, the inhibition is 0.63% (inactive). Take `Cc1ccc(C(=O)Nc2nc(N)n(-c3ccccc3)n2)cc1`: the inhibition was 0.57% (inactive). Consider `Nc1ccc(C(=O)Nc2ccccc2N)cc1`, for which the inhibition is 15.9% (active). Take `COc1ccc(C(C#N)=C2C=CC(=NO)c3ccccc32)cc1`: the inhibition was 4.3% (active).

On to `CN(C)S(=O)(=O)c1cc(C(=O)Nc2ccn(C)n2)c(Cl)cc1Cl`, for which the inhibition is -0.84% (inactive). As for `O=S(=O)(Nc1cccc(-c2ccc(N3CCOCC3)nn2)c1)c1ccc(Cl)c(Cl)c1`, the figure is 0.25% (inactive); as for `O=C(Nc1ccc(F)cc1)c1cc2c(s1)CCCC2`, 2.02% (inactive); as for `CC(C)(C)c1ccc(/C=C/C(=O)Nc2ncccn2)cc1`, 3.9% (active). With `COc1ccc(C(=O)OCCN2CCN(C3CN(Cc4cn(Cc5ccccc5F)nn4)S(=O)(=O)C3)CC2)cc1OC` (stereo unspecified) the figure was -2.65% (inactive); with `CC(Oc1ccccc1[N+](=O)[O-])C(=O)N/N=C/c1ccoc1` (stereo unspecified), 6.45% (active).

As to `COC(=O)c1ccc2nc(-c3ccc(F)cc3)c(Cc3ccc(C)cc3)n2c1`, the inhibition was 0.98% (inactive). `Cc1cc(NS(=O)(=O)c2ccc(NC(=O)CSc3nnc(SCc4ccc(F)cc4)s3)cc2)nc(C)n1`: the inhibition was -0.01% (inactive).

In the case of `Cc1cc(NC(=O)Nc2ccccc2[N+](=O)[O-])no1`, the inhibition was -0.12% (inactive).

Take `Cn1c(SCC(=O)c2ccccc2)ncc(C(=O)Nc2ccc(F)cc2)c1=O`: the inhibition was 0.92% (inactive). Regarding `COc1ccc(C(=NN)c2ccc(OC)cc2)cc1`, the inhibition was 0.31% (inactive). For the compound `COc1ccc(CCNC(=O)CSc2nc(-c3ccc(OC)c(OC)c3)ccc2C#N)cc1`, the inhibition was -0.18% (inactive). With `Cc1cc(=O)n(C)c(=O)n1CCCNc1ccccc1` the figure was 0.36% (inactive); with `c1ccc2sc(NN=C3CCCC3)nc2c1`, 4.11% (active); with `O=C(Nc1ccc2nc3n(c(=O)c2c1)CCCC3)c1ccc(Cl)nc1`, -1.19% (inactive).

Take `O=C(CSc1nnc(-c2ccccc2)n1Cc1ccco1)Nc1ccccc1-c1ccccc1`: the inhibition was -1.32% (inactive). Regarding `N=c1c2c3c(sc2nc2n1CCCCC2)CCCC3`, the inhibition was 0.02% (inactive).

Regarding `CCN(CC(=O)Nc1ccc(C)c(S(=O)(=O)N(C)C)c1)Cc1ccccc1`, the inhibition is 0.23% (inactive). With `CCOC(=O)c1c(NC(=S)SC)sc(C(=O)N2CCc3ccccc3C2)c1C` the figure was 0.68% (inactive); with `COC(=O)C1CN(Cc2ccc(F)cc2)CCS(=O)(=O)N1Cc1ccc(Cl)cc1` (stereo unspecified), -1.11% (inactive).

In the case of `Cc1ccc(NC(=O)c2cc(C)nn2-c2ccccc2)c(C)c1`, the inhibition was -0.54% (inactive). As for `Cc1ccsc1C(=O)NC1CCCCC1C` (stereo unspecified), the inhibition is -0.66% (inactive).

Consider `CN(CC(=O)Nc1ccc(C(N)=O)cc1)S(=O)(=O)c1ccc2c(c1)OCCO2`, for which the inhibition was -0.16% (inactive). As for `Cc1sc(NC(=O)c2ccc3ncsc3c2)c(C(N)=O)c1C`, the inhibition was 10.2% (active). Turning to `CC(=O)N1CCCN(C2=Nc3ccccc3Sc3ccccc32)CC1`, the inhibition is -0.16% (inactive). As for `CC1CC(C)CN(CCC(=O)Nc2ccc3c(c2)CCC3)C1` (stereo unspecified), the figure is -0.49% (inactive).

`Cc1ccc(S(=O)(=O)N(NC2=NS(=O)(=O)c3ccccc32)C(=O)c2ccccc2)cc1`: the inhibition was 0.29% (inactive).

As to `Cc1cccc(NC(=O)C(C)N2C(=O)C3C4CC(C(Br)C4Br)C3C2=O)c1` (stereo unspecified), the inhibition was -0.17% (inactive). As for `CCn1c2ccccc2c2cc(NC(=O)CSc3nnc(-c4ccccc4)n3-c3ccc(C)cc3)ccc21`, the figure is -0.77% (inactive). For `Cc1ccc(NC(=S)NNC(=O)CSc2nnc(SCc3ccccc3Cl)s2)cc1`, the inhibition is -0.55% (inactive).

In the case of `O=C(NCCc1c[nH]c2ccccc12)c1cc2ccccc2oc1=O`, the inhibition is 6.37% (active).

Turning to `O=C(Nc1ccc([N+](=O)[O-])cc1)OCCc1ccccn1`, the inhibition is -0.01% (inactive). As to `COc1ccc(-c2onc(C)c2-c2ccc3c(c2)OCCO3)c(O)c1`, the inhibition was -0.75% (inactive). As for `COc1cccc(N2CCN(CC(=O)N(C)Cc3ccc(F)cc3)CC2)c1`, the figure is -0.23% (inactive); as for `Nc1nonc1-n1nnc(C(=O)N/N=C/c2ccc(Cl)cc2)c1-c1ccc2c(c1)OCO2`, 0.01% (inactive); as for `CCOC(=O)c1csc(NC(=O)C2CCCN(S(=O)(=O)c3ccc(Cl)s3)C2)n1` (stereo unspecified), -2.18% (inactive). On to `Cc1ccc2nc(-c3ccc(NC(=O)CN(C)S(=O)(=O)c4ccccc4)cc3)sc2c1`, for which the inhibition is 3.65% (active). Turning to `CC(CCN1CCC(C(O)(c2ccccc2)c2ccccc2)CC1)Oc1ccc(Cl)cc1` (stereo unspecified), the inhibition is 0.18% (inactive).

With `CN(CCO)c1cccc2c1S(=O)(=O)N(Cc1cn(Cc3ccc(C(F)(F)F)cc3)nn1)Cc1ccccc1O2`, the inhibition is -1.1% (inactive). As for `CCOC(=O)N1CCN(S(=O)(=O)c2ccc3c(c2)C(C)C(=O)N3)CC1` (stereo unspecified), the figure is 0.76% (inactive); as for `C=CCN1C(=O)[C@@H](CC(=O)N2CCN(C(=O)OCC)CC2)[C@]2(C(=O)OCC)CCCCC/C=C/12`, 1.04% (inactive).

For the compound `Cc1ccc(C(=O)Nc2ccn(C)n2)cc1`, the inhibition is 4.06% (active).

Take `Cc1cnc(C(=O)OCC(=O)NCCCc2ccccc2)cn1`: the inhibition is 1.25% (inactive).

As for `O=C(Nc1ccc2c(c1)CCC2)c1ccc(Br)s1`, the inhibition is 11.2% (active).

Take `O=c1oc(-c2ccccc2NS(=O)(=O)c2ccc(Cl)cc2)nc2ccccc12`: the inhibition was 0.22% (inactive). Turning to `O=C(CCS(=O)(=O)c1cccc2nsnc12)N1CCN(c2ccccc2F)CC1`, the inhibition was 0.3% (inactive).

As for `CS(=O)(=O)N(CC(=O)N/N=C/c1ccccn1)c1ccc(Oc2ccccc2)cc1`, the inhibition was -0.11% (inactive).

Take `O=C(CSc1nc2ccccc2s1)N=Nc1c(O)[nH]c2ccccc12`: the inhibition is 0.2% (inactive). Regarding `COc1cc(OC)c(C(=O)NNC(=O)c2ccc(NS(=O)(=O)c3cccs3)cc2)cc1OC`, the inhibition was 4.51% (active). For the compound `CCc1ccc2oc(-c3ccc(N)cc3)nc2c1`, the inhibition is 5.85% (active). With `O=C(NC1CCC1)c1ccc(C#CC2CC2)cn1`, the inhibition was 3.08% (inactive). As to `CC(C)CC(=O)N/C(N)=N/c1nc2ccccc2s1`, the inhibition is 4.37% (active).

`CC(NC(=O)COC(=O)c1ccc2ccccc2n1)c1ccccc1` (stereo unspecified): the inhibition was 0.44% (inactive). Consider `COc1ccc([C@H]2OC(=O)C[C@H]2C(=O)N2CCN(c3ccccc3F)CC2)cc1OC`, for which the inhibition is 0.35% (inactive).

Consider `COC(=O)C[C@@H]1CC[C@@H]2[C@@H](COc3ccc(NC(=O)Nc4ccc(F)c(F)c4)cc3C(=O)N2C)O1`, for which the inhibition was -1.81% (inactive). Take `O=C(Nc1nnc(-c2ccccc2F)s1)c1ccccc1F`: the inhibition was 0.85% (inactive). Consider `C=CCn1c(SCC(=O)/C(C#N)=C(\C)N)nc2sc(C)c(C)c2c1=O`, for which the inhibition is -0.39% (inactive).

What is called inhibition is the change of the read-out against control, counted positive when it falls.
